Experimental data reported in the supplement of paper PMC9694430.

system: LOC_OS02G17970-cb001; experiment: thermal shift delta Tm vs DMSO control; higher = stronger stabilization (binding); details: 12.5 µM; protein concentration 2 µM
Outline: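 Rice kinase domain constructs, made in E. coli and purified, were placed in 96-well plates at 2 μM in 19.5 μl of 100 mM potassium phosphate pH 7.5, 150 mM NaCl, 10% glycerol and 5 × SYPRO Orange, with compound in DMSO. A temperature ramp from 25°C to 95°C at 0.05°C/s was used for differential scanning fluorimetry. The melting temperature shift is a triplicate mean compared with DMSO-only protein, derived from Boltzmann fits.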
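Note: purified Escherichia coli-expressed rice kinase domain construct.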

First: CCOc1cc2ncc(C#N)c(Nc3ccc(OCc4ccccn4)c(Cl)c3)c2cc1NC(=O)/C=C/CN(C)C [Neratinib (HKI-272)]
Second: CCOc1cc2ncc(C#N)c(Nc3ccc(F)c(Cl)c3)c2cc1NC(=O)/C=C/CN(C)C [Pelitinib (EKB-569)]
The “thermal shift delta Tm” value of the first is higher: 1.71 °C for the first, 0.01 °C for the second.

Going from `COc1cc2nccc(Oc3ccc(NC(=O)Nc4cc(C)on4)c(Cl)c3)c2cc1OC` [Tivozanib (AV-951)] to `COc1cc2ncnc(Nc3ccc(Cl)cc3F)c2cc1OC`, the “thermal shift delta Tm” value rises from 0.14 °C to 1.1 °C.

Going from `O=C1NC(=O)C(c2ccccc2[N+](=O)[O-])=C1Nc1ccc(O)c(Cl)c1` to `Cn1nccc1Nc1nccc(-c2ccn([C@H](CO)c3ccc(Cl)c(F)c3)c(=O)c2)n1`, the “thermal shift delta Tm” value falls from 1.06 °C to -0.12 °C.

Compared with `Cc1c(C(=O)N2CCOc3ccc(-c4ccc(N)nc4)cc3C2)ccc(S(C)(=O)=O)c1F`, `CCCS(=O)(=O)Nc1ccc(F)c(C(=O)c2c[nH]c3ncc(-c4ccc(Cl)cc4)cc23)c1F` [Vemurafenib (PLX4032, RG7204)] is higher in “thermal shift delta Tm” value: 0.12 °C for the first, 1.48 °C for the second.

Going from `COc1cc2c(N3CCN(C(=O)Nc4ccc(OC(C)C)cc4)CC3)ncnc2cc1OCCCN1CCCCC1` [Tandutinib (MLN518)] to `COc1cc(C(=O)N2CCC(N3CCN(C)CC3)CC2)ccc1Nc1ncc2c(n1)N(C)c1ccccc1C(=O)N2C`, the “thermal shift delta Tm” value rises from -0.44 °C to 0.35 °C.

Going from `C[C@@H]1COCCN1c1cc(=O)n2c(n1)N(Cc1cncc(Cl)c1)[C@H](C(F)(F)F)CC2` to `COC(=O)Nc1ccc(-c2nc(N3CCOCC3)c3cnn(C4CCN(C(=O)OC)CC4)c3n2)cc1`, the “thermal shift delta Tm” value falls from 1.7 °C to 0.43 °C.

Compared with `COc1ccc(F)c(F)c1C(=O)c1cnc(NC2CCN(S(C)(=O)=O)CC2)nc1N`, `COc1cc(N2CCC(N(C)C)CC2)ccc1Nc1ncc(Cl)c(Nc2ccccc2P(C)(C)=O)n1` is higher in “thermal shift delta Tm” value: -0.09 °C for the first, 0.5 °C for the second.

First: O=C(NCc1ccccc1)c1csc(Nc2ccncn2)n1 [Thiazovivin]
Second: CC1(C)CNc2cc(NC(=O)c3cccnc3NCc3ccncc3)ccc21 [Motesanib Diphosphate (AMG-706)]
The “thermal shift delta Tm” value of the first is higher: 1.26 °C for the first, 0.6 °C for the second.

Compared with `CCN(CC)CCCCNc1ncc2cc(-c3cc(OC)cc(OC)c3)c(NC(=O)NC(C)(C)C)nc2n1`, `CCN(CC)CCCC(C)Nc1ccnc2cc(Cl)ccc12` (stereo not drawn) [Chloroquine Phosphate] is lower in “thermal shift delta Tm” value: 0.18 °C for the first, -0.06 °C for the second.

Going from `O=c1cc(N2CCOCC2)oc2c(-c3ccc4c(c3)OCCO4)csc12` to `Oc1cccc(-c2nc(N3CCOCC3)c3oc4ncccc4c3n2)c1`, the “thermal shift delta Tm” value rises from -0.32 °C to 0.74 °C.

First: Nc1ccc(C(=O)Nc2cccc(-c3nc(N4CCOCC4)c4oc5ncccc5c4n3)c2)cn1
Second: Nc1ccc(-c2ccc3ncc4ccc(=O)n(-c5cccc(C(F)(F)F)c5)c4c3c2)cn1 [Torin 2]
The “thermal shift delta Tm” value of the first is lower: 0.35 °C for the first, 1.12 °C for the second.

First: O=C(NC[C@H](O)CO)c1ccncc1Nc1ccc(I)cc1F
Second: Cc1ccc(NC(=O)c2cccc(C(C)(C)C#N)c2)cc1Nc1ccc2ncn(C)c(=O)c2c1
The “thermal shift delta Tm” value of the first is lower: 0.32 °C for the first, 1.2 °C for the second.

Compared with `Cc1cc(Nc2ncnc3ccc(NC4=NC(C)(C)CO4)cc23)ccc1Oc1ccn2ncnc2c1` [Irbinitinib (ARRY-380, ONT-380)], `CN(C[C@@H]1COCCO1)S(=O)(=O)Nc1ccc2ccc3ncc(-c4cnn(C)c4)cc3c(=O)c2c1` is higher in “thermal shift delta Tm” value: 0.09 °C for the first, 0.59 °C for the second.

Going from `C=C(C)[C@@H]1CC[C@]2(C)CC[C@]3(C)[C@H](CC[C@@H]4[C@@]5(C)CC[C@H](O)C(C)(C)[C@@H]5CC[C@]43C)[C@@H]12` [Lupeol] to `CO[C@H]1C[C@@H]2CC[C@@H](C)[C@@](O)(O2)C(=O)C(=O)N2CCCC[C@H]2C(=O)O[C@H]([C@H](C)C[C@@H]2CC[C@@H](OCCO)[C@H](OC)C2)CC(=O)[C@H](C)/C=C(\C)[C@@H](O)[C@@H](OC)C(=O)[C@H](C)C[C@H](C)/C=C/C=C/C=C/1C` [Everolimus (RAD001)], the “thermal shift delta Tm” value rises from -0.66 °C to 0.76 °C.

First: CCn1c(N)c(C(=O)NC)c(=O)c2ccc(C#CC(C)(O)COC)nc21 (stereo not drawn)
Second: COc1ccc(S(=O)(=O)N(CCO)c2ccccc2CN(C)C/C=C/c2ccc(Cl)cc2)cc1 [KN-93 Phosphate]
The “thermal shift delta Tm” value of the first is higher: 0.48 °C for the first, 0.03 °C for the second.

Compared with `CCOc1cc(C(=O)N2CCC(N3CCN(C)CC3)CC2)ccc1Nc1ncc2c(n1)N(C1CCCC1)c1ccccc1C(=O)N2C`, `COc1ccc(CCNCc2ccc(OCc3ccc(Cl)nc3)c(OC)c2)cc1OC` is higher in “thermal shift delta Tm” value: -0.43 °C for the first, 0.22 °C for the second.

For `C[C@@H](N)[C@H]1CC[C@H](C(=O)Nc2ccncc2)CC1`, the “thermal shift delta Tm” value was 0.32 °C.
